Measurements published in PubChem BioAssay (NCATS).
Inconclusive results are not listed. Where a call stands in place of a potency, no number is given. A number with no mark means an inactive call. Activity calls are given as the source filed them. Unless noted, calls follow the shape of the dose curve; as a rule, active = well fitted curve in the direction sought with a large enough effect; inconclusive = small, poorly fitted or top-dose-only effect, or another doubt; inactive = no such curve, though single readings can be large; an effect the other way counts as inactive or inconclusive.

Experiments:
[1] = target: Voltage-gated inwardly rectifying potassium channel KCNH2 (Homo sapiens) (UniProt Q12809); assay: qHTS Assay for Small Molecule Inhibitors of the Human hERG Channel Activity (AID 588834); settings: U2OS BacMam hERG, FluxOR thallium flux fluorescence; series mostly up to 46.1 µM;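 also: top concentration of the series differs between compounds; lower thallium flux fluorescence means stronger hERG block; nearly all actives have a fitted effect of over 50% in size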
Chain of Voltage-gated inwardly rectifying potassium channel KCNH2 (Homo sapiens) (Q12809 whole entry, looked up): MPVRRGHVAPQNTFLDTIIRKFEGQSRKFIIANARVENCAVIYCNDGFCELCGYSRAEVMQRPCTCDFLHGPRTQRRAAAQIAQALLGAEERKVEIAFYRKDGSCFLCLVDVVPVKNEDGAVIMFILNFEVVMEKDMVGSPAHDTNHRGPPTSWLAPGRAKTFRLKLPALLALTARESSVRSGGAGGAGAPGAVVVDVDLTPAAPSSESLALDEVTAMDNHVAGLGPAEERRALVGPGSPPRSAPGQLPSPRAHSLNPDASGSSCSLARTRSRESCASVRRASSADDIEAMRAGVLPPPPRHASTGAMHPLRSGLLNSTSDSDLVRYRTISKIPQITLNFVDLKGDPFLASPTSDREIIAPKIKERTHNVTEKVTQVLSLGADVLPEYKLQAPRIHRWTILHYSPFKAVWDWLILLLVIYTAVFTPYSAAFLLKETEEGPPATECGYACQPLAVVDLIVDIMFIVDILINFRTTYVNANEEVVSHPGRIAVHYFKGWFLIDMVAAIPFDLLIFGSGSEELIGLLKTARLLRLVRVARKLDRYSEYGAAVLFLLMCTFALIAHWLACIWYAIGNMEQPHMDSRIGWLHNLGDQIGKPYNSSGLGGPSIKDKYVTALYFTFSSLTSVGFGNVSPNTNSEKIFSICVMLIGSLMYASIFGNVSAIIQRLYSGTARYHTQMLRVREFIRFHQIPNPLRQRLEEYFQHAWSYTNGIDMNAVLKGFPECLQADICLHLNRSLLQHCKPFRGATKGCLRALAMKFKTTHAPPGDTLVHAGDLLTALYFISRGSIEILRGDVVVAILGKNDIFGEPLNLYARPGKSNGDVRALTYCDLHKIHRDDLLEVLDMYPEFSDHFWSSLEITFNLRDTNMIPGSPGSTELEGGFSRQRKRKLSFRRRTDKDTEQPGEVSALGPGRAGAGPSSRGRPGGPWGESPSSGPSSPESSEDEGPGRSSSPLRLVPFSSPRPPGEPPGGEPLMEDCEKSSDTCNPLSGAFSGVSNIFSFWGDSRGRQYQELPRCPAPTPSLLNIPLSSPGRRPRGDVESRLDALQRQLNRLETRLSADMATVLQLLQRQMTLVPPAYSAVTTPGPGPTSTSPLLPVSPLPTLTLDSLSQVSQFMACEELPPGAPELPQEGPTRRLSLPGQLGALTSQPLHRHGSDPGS
Method in brief: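 hERG block measured as reduced thallium-dye (FluxOR) fluorescence after stimulation buffer addition, read over 2 min. Cells were hERG-BacMam-transduced U2OS exposed to compound ~10 min […]; concentration-response fitted with Hill equation for AC50.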

[2] = S16 Schwann cell viability assay (CellTiter-Glo assay) (AID 624031); settings: S16 rat Schwann cells viability, 24 h; series mostly up to 57.5 µM; also: nearly all actives have a fitted effect of over 70% in size; also: potency is read from the fitted curve at half-maximal effect
Method in brief: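 Untransfected S16 rat Schwann cells; compound 24 h, 37 °C/5% CO2; CellTiter-Glo ATP luminescence. % activity vs no-cell wells and DMSO controls (0%); concentration-effect curves classed by r2, response magnitude, activity.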

[3] = S16 Schwann cell PMP22 intronic element beta-lactamase assay (AID 624044; calls by dose curve; also: nearly all actives have a fitted effect of over 15% in size; also: potency is read from the fitted curve at half-maximal effect); settings: S16 rat Schwann cells, PMP22 element beta-lactamase FRET, 24 h; ratio activity, negative = inhibition: at 38.3 µM (top of the series) unless noted
Method in brief: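 Beta-lactamase reporter under a PMP22 intronic regulatory element in stable S16 rat Schwann cells; 24 h compound exposure. 460 nm blue signal normalized between DMSO (0%) and potassium clavulanate, with 535 nm FRET tracking viability; curves classed by r2 and response.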

[4] = S16 Schwann cell PMP22 intronic element firefly luciferase assay (AID 624032); settings: S16 rat Schwann cells, PMP22 element FLuc, 24 h; series mostly up to 57.5 µM; also: nearly all actives have a fitted effect of over 30% in size; also: potency is read from the fitted curve at half-maximal effect
Method in brief: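 Luciferase reporter of PMP22 intronic-element expression in stably transfected S16 rat Schwann cells, read by ONE-Glo luminescence after 24 h compound exposure at 37 C. Activity scaled between DMSO (0%) and positive-control PTC124; concentration-effect curves quality-classified.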

[5] = target: Luciferin 4-monooxygenase (Photinus pyralis) (UniProt P08659); assay: Biochemical firefly luciferase enzyme assay for NPC (AID 624030);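 also: purified P. pyralis luciferase at 10 nM with luciferin and ATP substrate; nearly all actives have a fitted effect of over 70% in size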; settings: purified P. pyralis luciferase, luminescence, 5 min; series mostly up to 58.6 µM
Chain of Luciferin 4-monooxygenase (Photinus pyralis) (P08659 whole entry, looked up): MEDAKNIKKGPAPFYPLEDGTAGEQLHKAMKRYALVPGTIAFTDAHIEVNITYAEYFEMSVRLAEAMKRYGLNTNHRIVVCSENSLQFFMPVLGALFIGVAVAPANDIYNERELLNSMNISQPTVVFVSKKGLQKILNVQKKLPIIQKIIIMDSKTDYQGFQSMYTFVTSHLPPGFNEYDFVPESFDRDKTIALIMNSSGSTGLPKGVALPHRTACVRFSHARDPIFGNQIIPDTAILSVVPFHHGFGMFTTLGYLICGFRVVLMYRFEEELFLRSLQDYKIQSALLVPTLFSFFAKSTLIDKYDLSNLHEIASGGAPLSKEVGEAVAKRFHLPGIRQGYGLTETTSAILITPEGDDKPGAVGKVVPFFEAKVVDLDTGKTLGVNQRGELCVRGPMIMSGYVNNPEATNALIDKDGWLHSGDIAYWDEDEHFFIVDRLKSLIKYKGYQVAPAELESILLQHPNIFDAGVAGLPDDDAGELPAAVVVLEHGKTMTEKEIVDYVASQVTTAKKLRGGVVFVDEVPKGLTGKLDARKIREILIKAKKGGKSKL
Method in brief: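 Direct inhibition of firefly luciferase enzyme (10 nM final, 50 mM Tris Acetate) assessed by luminescence within 5 minutes. Percent activity scaled between DMSO and PTC124 positive control, with concentration-effect curves classified by fit quality and response.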

## CN1C(C(=O)Nc2ccccn2)C(=O)c2sc(Cl)cc2S1(=O)=O (stereo unspecified)
[1]
  Potency: inactive
[2]
  Potency: inactive
[3]
  ratio activity, negative = inhibition: 6.16%

## O=C(c1cc2ccccc2o1)N1CCN(Cc2ccccc2)CC1
[1]
  Potency: inactive
[2]
  Potency: inactive
[4]
  Potency: inactive
[3]
  ratio activity, negative = inhibition: 2.34%

## Cc1cc2nc3c(=O)[nH]c(=O)nc-3n(C[C@H](O)[C@H](O)[C@H](O)COP(=O)(O)OP(=O)(O)OC[C@H]3O[C@@H](n4cnc5c(N)ncnc54)[C@H](O)[C@@H]3O)c2cc1C
[5]
  Potency: inactive
[2]
  Potency: inactive
[4]
  Potency: inactive
[3]
  ratio activity, negative = inhibition: -42.7%

## CCCCCCCCCCCCCCCCCC(=O)OCC(C)O (stereo unspecified)
[1]
  Potency: inactive
[4]
  Potency: inactive

## CN(C)CCOc1ccc(/C(=C(/CCCl)c2ccccc2)c2ccccc2)cc1
[5]
  Potency: inactive
[3]
  ratio activity, negative = inhibition: -1.5%

## S=C1SCN(Cc2ccccc2)CN1Cc1ccccc1
[5]
  Potency: inactive
[4]
  Potency: 14.4 µM (active)
[3]
  ratio activity, negative = inhibition: -11.2%

## CCCCCCCCCCCCCCCCOCCOCCOCCOCCOCCOCCOCCOCCOCCOCCOCCOCCOCCOCCOCCOCCOCCOCCOCCOCCO
[5]
  Potency: inactive
[2]
  Potency: 28.7 µM (active)
[4]
  Potency: 22.8 µM (active)
[3]
  Potency: 19.9 µM (active)

## CCSc1ccc2c(c1)N(CCCN1CCN(C)CC1)c1ccccc1S2
[5]
  Potency: inactive
[2]
  Potency: inactive
[4]
  Potency: inactive

## Cc1ccccn1
[5]
  Potency: inactive
[2]
  Potency: inactive
[4]
  Potency: inactive
[3]
  ratio activity, negative = inhibition: -0.827%

## C[C@]12CC[C@@H]3c4ccc(OC(=O)c5ccccc5)cc4CC[C@H]3[C@@H]1CC[C@@H]2O
[5]
  Potency: inactive
[2]
  Potency: inactive
[4]
  Potency: 3.61 µM (active)

## Cc1c(Cl)cccc1Nc1ncccc1C(=O)O
[1]
  Potency: inactive
[2]
  Potency: inactive
[4]
  Potency: inactive
[3]
  ratio activity, negative = inhibition: -7.17%
